# The source made the active and inactive calls.
# Assays:
# [1] = test system: PRMT1 (protein arginine N-methyltransferase 1); test: PRMT1 binders on small-molecule microarrays, primary screen, biochemical, small-molecule microarray, 635 nm fluorescence (AID 1088); conditions: small-molecule microarray binding, higher = more signal;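 note: binding of Prmt1 protein to compounds spotted on small-molecule microarray slides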
# [2] = yeast growth modulation, basal conditions, primary screen, YJM789 clinical isolate, OD600, 24 h (AID 1089);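 note: growth of clinical yeast isolate S. cerevisiae YJM 789 seeded 1000 cells per well; test concentration not given here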; conditions: S. cerevisiae YJM789 growth, higher = more signal, called active from +8 up or from −8 down
# [3] = fission yeast growth modulation, primary screen, strain 972, OD600, 24 h, no modulator (AID 1090);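 note: basal condition with compound alone and no growth modifier present; test concentration not given here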; conditions: S. pombe 972 growth, higher = more signal, called active from +8 up or from −8 down
# [4] = S. cerevisiae growth modulation with rapamycin, primary screen, strain BY4716, OD600, 96 h (AID 1091); conditions: higher = more signal, called active from +8 up or from −8 down; note: test concentration not given here
# [5] = target: Torsin-1A-interacting protein 2 (Homo sapiens) (UniProt Q8NFQ8); test: LULL1 binders on small-molecule microarray, primary screen, cell lysate, human LULL1 lysate, 635/667 nm fluorescence (AID 1092); conditions: hLULL1 lysate binding, 635 nm fluorescence, higher = more signal;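 note: probe is lysate of COS7 cells overexpressing human LULL1; score merges per-feature 667 nm fluorescence with signal-to-noise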
# Sequence of Torsin-1A-interacting protein 2 (Homo sapiens) (Q8NFQ8 whole entry, looked up): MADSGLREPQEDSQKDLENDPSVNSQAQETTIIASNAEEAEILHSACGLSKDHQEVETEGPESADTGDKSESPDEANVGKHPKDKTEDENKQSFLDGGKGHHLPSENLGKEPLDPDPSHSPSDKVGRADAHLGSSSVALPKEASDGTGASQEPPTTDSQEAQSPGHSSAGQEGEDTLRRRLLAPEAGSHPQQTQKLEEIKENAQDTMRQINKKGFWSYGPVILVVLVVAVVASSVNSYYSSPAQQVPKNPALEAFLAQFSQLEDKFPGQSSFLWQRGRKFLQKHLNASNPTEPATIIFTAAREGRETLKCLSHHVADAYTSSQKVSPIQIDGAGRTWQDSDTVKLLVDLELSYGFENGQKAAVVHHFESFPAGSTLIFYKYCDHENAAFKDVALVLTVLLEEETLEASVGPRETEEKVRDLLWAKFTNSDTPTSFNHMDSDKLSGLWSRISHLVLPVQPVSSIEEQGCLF
# [6] = E. coli growth modulation, two-sided OD650, primary screen, E. coli filamentation project, strain DRC41, 24 h (AID 1093); conditions: OD650, 24 h, higher = more signal, called active from +8 up or from −8 down;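 note: MC1000 strain lacking acrAB efflux and sulA so SOS filamentation is blocked; test concentration not given here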
# [7] = small-molecule microarray binders of probe aLefty2, primary screen, biochemical, biotinylated probe, 635/667 nm fluorescence (AID 1094); conditions: higher = more signal;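 note: score merges spot fluorescence near 667 nm with spot signal-to-noise ratio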
# [8] = test system: Noggin (protein binding on small-molecule microarray); test: Noggin binders on small-molecule microarray, primary screen, biochemical, 635/667 nm fluorescence (AID 1095); conditions: 635 nm fluorescence, higher = more signal;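 note: score merges 667 nm feature fluorescence with signal to noise over triplicate slides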
# [9] = target: Neurogenic locus notch homolog protein 3 (Homo sapiens) (UniProt Q9UM47); test: NOTCH3 binders on small-molecule microarray, primary screen, biochemical, 635/667 nm fluorescence (AID 1096); conditions: NOTCH3 binding, 635 nm fluorescence, higher = more signal
# Sequence of Neurogenic locus notch homolog protein 3 (Homo sapiens) (Q9UM47 whole entry, looked up): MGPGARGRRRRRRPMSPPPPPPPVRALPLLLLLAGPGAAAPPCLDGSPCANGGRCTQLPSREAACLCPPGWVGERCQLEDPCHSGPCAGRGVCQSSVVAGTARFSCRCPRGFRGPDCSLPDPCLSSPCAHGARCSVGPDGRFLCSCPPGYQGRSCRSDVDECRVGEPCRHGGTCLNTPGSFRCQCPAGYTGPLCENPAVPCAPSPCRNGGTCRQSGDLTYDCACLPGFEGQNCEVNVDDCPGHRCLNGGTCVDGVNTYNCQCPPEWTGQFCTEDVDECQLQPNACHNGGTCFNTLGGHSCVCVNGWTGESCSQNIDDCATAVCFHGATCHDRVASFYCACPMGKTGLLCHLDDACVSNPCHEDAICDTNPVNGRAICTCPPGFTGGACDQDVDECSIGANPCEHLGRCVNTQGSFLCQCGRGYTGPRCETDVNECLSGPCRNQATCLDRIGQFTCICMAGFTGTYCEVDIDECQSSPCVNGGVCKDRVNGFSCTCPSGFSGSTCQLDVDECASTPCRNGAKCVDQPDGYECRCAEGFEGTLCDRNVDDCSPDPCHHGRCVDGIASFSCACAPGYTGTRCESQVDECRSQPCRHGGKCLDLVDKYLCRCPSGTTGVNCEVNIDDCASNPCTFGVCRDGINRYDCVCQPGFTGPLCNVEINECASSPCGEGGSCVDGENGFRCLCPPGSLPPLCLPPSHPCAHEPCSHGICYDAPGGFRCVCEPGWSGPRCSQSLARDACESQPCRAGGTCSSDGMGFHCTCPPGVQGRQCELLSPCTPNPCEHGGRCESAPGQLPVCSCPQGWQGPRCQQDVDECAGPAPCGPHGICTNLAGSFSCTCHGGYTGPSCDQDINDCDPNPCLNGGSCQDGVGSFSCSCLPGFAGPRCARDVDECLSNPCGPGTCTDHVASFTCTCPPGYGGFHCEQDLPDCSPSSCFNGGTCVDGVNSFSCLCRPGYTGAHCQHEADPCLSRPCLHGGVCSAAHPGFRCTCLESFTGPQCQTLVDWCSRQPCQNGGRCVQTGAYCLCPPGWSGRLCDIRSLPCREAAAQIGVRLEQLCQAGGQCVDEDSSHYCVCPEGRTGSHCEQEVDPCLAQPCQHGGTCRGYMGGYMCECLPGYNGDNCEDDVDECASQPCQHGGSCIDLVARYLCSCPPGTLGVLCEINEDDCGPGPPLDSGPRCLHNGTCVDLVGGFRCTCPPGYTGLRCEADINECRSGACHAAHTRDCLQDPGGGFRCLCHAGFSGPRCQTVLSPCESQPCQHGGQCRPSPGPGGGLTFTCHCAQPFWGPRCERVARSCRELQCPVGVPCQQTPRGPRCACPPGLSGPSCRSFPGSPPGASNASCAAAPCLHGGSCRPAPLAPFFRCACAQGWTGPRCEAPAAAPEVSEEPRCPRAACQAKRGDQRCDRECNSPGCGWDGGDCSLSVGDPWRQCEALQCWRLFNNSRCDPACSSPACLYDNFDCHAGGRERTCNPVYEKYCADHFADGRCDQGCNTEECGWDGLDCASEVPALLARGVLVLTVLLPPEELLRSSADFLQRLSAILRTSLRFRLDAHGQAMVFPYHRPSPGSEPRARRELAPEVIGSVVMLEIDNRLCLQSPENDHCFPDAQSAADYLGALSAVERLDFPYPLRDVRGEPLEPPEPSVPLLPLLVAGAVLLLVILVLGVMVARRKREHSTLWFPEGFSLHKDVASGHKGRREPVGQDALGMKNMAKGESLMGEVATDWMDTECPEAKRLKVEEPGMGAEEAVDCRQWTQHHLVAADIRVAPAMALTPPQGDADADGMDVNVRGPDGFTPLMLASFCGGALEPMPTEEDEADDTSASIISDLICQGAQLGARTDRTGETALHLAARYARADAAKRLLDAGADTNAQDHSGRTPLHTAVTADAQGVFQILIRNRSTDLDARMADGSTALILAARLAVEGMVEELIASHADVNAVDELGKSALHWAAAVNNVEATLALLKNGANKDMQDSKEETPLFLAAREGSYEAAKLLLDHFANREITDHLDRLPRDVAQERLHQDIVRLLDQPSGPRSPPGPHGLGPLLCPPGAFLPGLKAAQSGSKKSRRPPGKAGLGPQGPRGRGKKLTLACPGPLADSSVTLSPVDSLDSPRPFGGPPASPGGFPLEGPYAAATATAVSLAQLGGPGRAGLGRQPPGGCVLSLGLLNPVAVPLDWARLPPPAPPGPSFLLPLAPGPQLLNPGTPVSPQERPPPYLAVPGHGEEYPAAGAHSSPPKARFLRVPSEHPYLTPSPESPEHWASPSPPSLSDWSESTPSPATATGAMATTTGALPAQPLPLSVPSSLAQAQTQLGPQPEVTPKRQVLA
# [10] = small-molecule microarray binders of probe aEGFR, primary screen, biochemical, biotinylated probe, 635/667 nm fluorescence (AID 1097); conditions: higher = more signal;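 note: probe is a biotinylated anti-EGFR antibody binding compounds printed on slides; score combines fluorescence near 667 nm and signal to noise of each spot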
SMILES,composite z-score [1],z-score [2],z-score [3],z-score [4],composite z-score [5],z-score [6],composite z-score [7],composite z-score [8],composite z-score [9],composite z-score [10]
O=C(CS)NCCCCCCNC(=O)[C@@H]1C[C@@H]2C(=O)N3CCC[C@H]3C(=O)N2[C@@H]1c1ccc(O)cc1,1.14,0.883 (inactive),0.626 (inactive),1.07 (inactive),2.54,0.0508 (inactive),-0.0903,-0.221,0.165,-0.118
O=C1OCC=C[C@H]2OC34C=CCN(c5ccc6ccccc6c5)C(=O)[C@H]3N(CCCO)C(=O)[C@@H]4[C@@H]12 (stereo not given in full),-0.3,0.0281 (inactive),-0.318 (inactive),0.0596 (inactive),-0.309,0.993 (inactive),0.0061,0.0654,0.0404,-0.186
O=C1OCCC=C[C@H]2OC34C=CCN(Cc5ccccc5)C(=O)[C@H]3N(CCCCCCO)C(=O)[C@@H]4C12 (stereo not given in full),0.831,0.104 (inactive),-0.0853 (inactive),-0.0696 (inactive),3.21,0.801 (inactive),-0.42,-0.485,0.127,-0.309
CC(C)C[C@@H]1NC(=O)[C@@H]2C[C@H](C(=O)NCCCCCC[N+](C)(C)C)[C@H](c3ccc(O)cc3)N2C1=O,1.56,0.633 (inactive),0.904 (inactive),0.445 (inactive),3.21,0.266 (inactive),-0.0437,0.857,0.873,-0.176
CCOC(=O)[C@H]1C/C=C/C[C@H](C(=O)OCC)C(=O)O[C@H]2[C@@H](OC)O[C@H](CO)[C@@H](OC(=O)Nc3ccc4c(c3)OCO4)[C@@H]2OC1=O,0.921,1.12 (inactive),0.079 (inactive),6.03 (inactive),2.35,1.59 (inactive),-0.0238,-0.259,0.145,-0.071
CN1C(=O)C2C(C1=O)C1C=C(CCCO)C2C(c2cccs2)N1C (stereo not given),-0.214,-0.68 (inactive),-0.149 (inactive),-0.113 (inactive),2.69,0.729 (inactive),-0.384,-0.4,-0.553,-0.385
COc1cc2c(cc1O)C(C)N(Cc1cccc(OC(F)(F)F)c1)CC2 (stereo not given),1.42,-0.167 (inactive),-2.4 (inactive),-1.09 (inactive),3.02,-1.26 (inactive),-0.0719,0.205,0.76,-0.0697
[N-]=[N+]=NCc1ccccc1C[C@]1(C(=O)O)N=C(c2ccc(OCCCO)cc2)O[C@H]1c1ccccc1CN=[N+]=[N-],0.893,-1.17 (inactive),-3.09 (inactive),-1.92 (inactive),3.25,-0.292 (inactive),0.0987,-0.118,0.759,0.0617
CCCCCCCCCCC(O)C1C=CC2C(=O)N(Cc3ccccc3)C(=O)C2N1n1cnnc1 (stereo not given),1.14,0.187 (inactive),-0.25 (inactive),-0.976 (inactive),2.75,-1.45 (inactive),0.326,-0.331,0.55,0.0773
COC(=O)c1ccc(C(O)C2C=CC3C(=O)N(c4ccccc4)C(=O)C3N2Nc2ccc(C#N)cc2)o1 (stereo not given),0.431,-0.0337 (inactive),0.328 (inactive),0.989 (inactive),3.19,-1.07 (inactive),-0.0478,0.284,0.927,-0.0446
C=CCC(OC(C)=O)[C@@H]1[C@@H](N(Cc2cc3ccccc3o2)C(=O)c2ccc(C)cc2)c2cc(OCCCO)ccc2N1C(=O)c1ccc2ccccc2c1 (stereo not given in full),-0.21,-0.44 (inactive),0.116 (inactive),0.0217 (inactive),0.346,1.65 (inactive),-0.0258,0.341,-0.0158,-0.0536
COc1ccc([Si](C)(C)[C@@H]2[C@@H](CCn3cc([C@H](O)c4ccccc4)nn3)O[C@]3(C(=O)N(Cc4cccc(N5CCOC5=O)c4)c4ccccc43)[C@H]2C)cc1,-0.217,1.56 (inactive),1.45 (inactive),3.61 (inactive),0.697,0.894 (inactive),-0.117,-0.89,-1.29,-0.278
CCCCC=C[C@@H](NC(=O)c1ccc(C(=O)OC)cc1)c1ccccc1,1.29,-0.381 (inactive),-1.22 (inactive),0.771 (inactive),2.46,-0.894 (inactive),0.145,0.454,1.02,-0.0936
[N-]=[N+]=Nc1ccccc1[C@H]1OC(c2ccc(OCCCO)cc2)=N[C@@]1(CCS(=O)(=O)c1ccccc1)C(=O)O,0.164,-0.775 (inactive),-3.52 (inactive),-0.0047 (inactive),3.2,1.46 (inactive),0.308,-0.688,-0.0883,-0.179
COc1ccc([Si](C)(C)[C@H]2[C@H](CC(=O)N(CCO)Cc3ccccc3)O[C@@]3(C(=O)N(Cc4cccc(N5CCC5=O)c4)c4ccccc43)[C@@H]2C)cc1,1.39,-0.763 (inactive),-0.509 (inactive),1.16 (inactive),1.64,2.57 (inactive),-0.0188,0.847,0.976,-0.0334
C=CCC(OC(C)=O)[C@@H]1[C@@H](N(Cc2cccc3ccccc23)C(=O)c2cccc3ccccc23)c2cc(OCCCO)ccc2N1C(=O)c1ccc2ccccc2n1 (stereo not given in full),0.346,-1.03 (inactive),0.626 (inactive),-0.964 (inactive),0.681,-0.764 (inactive),-0.0102,0.282,-0.0176,-0.0549
Cc1ccc(S[C@]2(C(=O)NCCN3CCOCC3)CC(=O)N(Cc3cc(C(F)(F)F)cc(C(F)(F)F)c3)[C@@H]2c2ccc(CO)cc2I)cc1,0.95,-3.19 (inactive),-4.73 (inactive),14.2 (active),0.509,-1.52 (inactive),-0.183,-1.06,-0.122,-0.0828
Cc1ccc(S[C@]2(C(=O)NCC(C)C)CC(=O)N(Cc3ccccc3Cl)[C@@H]2c2ccc(CO)cc2)cc1,-0.446,-0.259 (inactive),-0.751 (inactive),-0.0993 (inactive),0.294,-0.0077 (inactive),-0.0216,-1.98,-1.5,-0.228
CS(=O)(=O)CCOC(=O)C1=CC(CCCO)=CC(c2cccs2)N(Cc2cc3c(cc2Br)OCO3)C=C1C(=O)OCCS(C)(=O)=O (stereo not given),1.56,0.187 (inactive),-1.16 (inactive),-0.919 (inactive),2.82,0.734 (inactive),-0.0379,0.91,1.06,0.0503
COC(=O)[C@@]1(Cc2ccccc2)[C@H]2c3cc(C(=O)N4CCCC4)n(Cc4ccc(C)o4)c3C[C@H]2CN1C(=O)c1ccccc1,-0.179,-0.619 (inactive),0.122 (inactive),-0.564 (inactive),2.6,-0.564 (inactive),-0.0127,0.231,0.622,0.0226
C=CCC(OC(C)=O)[C@@H]1[C@@H](N(Cc2ccc(-c3ccccc3)cc2)C(=O)Cc2ccc(F)cc2)c2cc(OCCCO)ccc2N1C(=O)c1ccc2ccccc2n1 (stereo not given in full),-0.0414,-0.583 (inactive),-0.0387 (inactive),-0.527 (inactive),0.208,1.47 (inactive),-0.057,-0.423,-0.0833,0.44
CCCCC=C[C@@H](NC(=O)c1ccco1)c1ccccc1,-0.568,0.529 (inactive),1 (inactive),1.92 (inactive),0.539,-0.675 (inactive),-0.0251,0.103,0.657,0.0836
COc1ccc([Si](C)(C)[C@@H]2[C@@H](CCn3cc([C@H](O)c4ccccc4)nn3)O[C@]3(C(=O)N(Cc4ccc(N5C(=O)c6cccc7cccc5c67)cc4)c4ccccc43)[C@H]2C)cc1,0.534,0.316 (inactive),-0.197 (inactive),1.64 (inactive),1,1.05 (inactive),-0.0237,-0.345,0.0481,-0.217
COCCOC(=O)N1C(=O)[C@@]2(c3cc(C#CCNC(N)=O)ccc31)[C@H](c1ccc(O)cc1)N1[C@H](c3ccccc3)[C@H](c3ccccc3)OC(=O)[C@H]1[C@@H]2C(=O)Nc1nc2ccccc2s1,0.902,-2.82 (inactive),-1.55 (inactive),-1.12 (inactive),1.01,3.57 (inactive),0.218,1.23,1.04,0.13
COc1ccc(C(O)C2C=CC3C(=O)NC(=O)C3N2Nc2ccccn2)cc1OCc1ccccc1 (stereo not given),0.301,0.167 (inactive),1.03 (inactive),-0.269 (inactive),3.51,-0.181 (inactive),-0.0865,0.15,-0.192,0.0357
COCCOC(=O)N1C(=O)[C@@]2(c3cc(C#CCCO)ccc31)[C@H](c1ccc(O)cc1)N1[C@H](c3ccccc3)[C@H](c3ccccc3)OC(=O)[C@H]1[C@@H]2C(N)=O,1.14,0.253 (inactive),0.479 (inactive),0.418 (inactive),1.51,-0.834 (inactive),0.0002,-0.243,0.213,-0.178
COc1cc(C(O)C2C=CC3C(=O)N(c4ccccc4)C(=O)C3N2Nc2ccc(C#N)cc2)cc(OC)c1OC (stereo not given),1.54,-0.531 (inactive),0.849 (inactive),1.75 (inactive),3.84,-1.27 (inactive),0.368,-0.0742,1.03,0.273
COC(=O)[C@@]1(Cc2ccccc2)[C@H]2c3cc(C(=O)N4CCCC4)n(C)c3C[C@H]2CN1C(=O)c1ccccc1,0.0683,0.29 (inactive),0.68 (inactive),0.0928 (inactive),3.35,0.391 (inactive),0.0165,0.0182,0.732,0.287
CC(=O)Nc1cc(Br)ccc1C(=O)O,0.183,-0.0103 (inactive),0.331 (inactive),0.178 (inactive),1.33,-0.18 (inactive),-0.0006,0.201,0.482,-0.156
